# According to PubChem BioAssay:
# Calls of active or inactive are those of the source.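 How the source made its calls, unless noted: active means compound raises insulin release from rat beta cells at 5 mM glucose, no numeric limit stated; inactive means the rest.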
# Legend:
# [1] = stimulators of nuclear beta-catenin in C2C12, primary screen, imaging, WNT3A-conditioned medium, mouse C2C12, NPC library (AID 1117326; in the data active means nuclear beta-catenin stimulation mostly above about 4.2%, no sharp cut-off; inactive means mostly below about 10%; further: reference of the scale not given here); conditions: stronger effect = higher value
# [2] = stimulators of insulin release from INS-1E, primary screen, cell-based, 5 mM glucose, NPC library (AID 1117329); conditions: rat INS-1E insulin secretion, at 10 µM, stronger effect = higher value; further: reference of the scale not given here
# [3] = growth inhibition of GSK3B-pretreated HCT116 cells – cell-based, CellTiter-Glo, 0.2 to 20 µM (AID 1117336;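 active means compounds lowering colon cancer cell viability after pretreatment blocking the GSK3B kinase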); conditions: HCT116 viability after GSK3B inhibitor, at 20 µM, stronger effect = higher value
# [4] = inhibition of endothelial tube formation, primary screen, imaging, VEGF stimulated, CD31 staining, tube area, NPC library (AID 1117340;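 active means compound that reduces growth-factor-driven endothelial tube area in a mixed cell culture, no cutoff stated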); conditions: VEGF-stimulated ADSC/ECFC co-culture, at 10 µM, stronger effect = higher value
# [5] = glucagon-like peptide 1 release enhancers, primary assay, NCI-H716 cell line, NPC library (AID 1117341;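 active means compound raises GLP1 secretion from the human gut endocrine cells, with no numeric limit stated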; further: reference of the scale not given here); conditions: NCI-H716 cells, at 10 µM, stronger effect = higher value
# [6] = HCT116 colon cancer cell growth inhibition, primary screen, CellTiter-Glo luminescence, NPC library (AID 1117342;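 active means compounds that lower survival of HCT116 colon cancer cells in the luminescence readout, no numeric limit stated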); conditions: at 20 µM (top of the series)
# [7] = CellTiter-Glo luminescent readout of SW480 viability loss, NPC library primary (AID 1117343;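 active means compounds that lower viability of the colon cancer cells in the luminescence readout, with no numeric limit stated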); conditions: CellTiter-Glo luminescence; at 20 µM (top of the series)
# [8] = decreased DLD-1 cellular survival, CellTiter-Glo luminescent readout, NPC compound collection, primary HTS (AID 1117346;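 active means compounds that lower survival of DLD-1 colon cancer cells in the luminescence readout, no cutoff given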); conditions: DLD-1 viability, CellTiter-Glo luminescence; at 20 µM (top of the series)
# [9] = target: 6-phosphogluconate dehydrogenase, decarboxylating (Homo sapiens) (UniProt P52209); assay: 6PGD enzyme inhibitors, primary screen, biochemical, human, recombinant enzyme, NADPH absorbance (AID 1159550;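 active means at least 20% inhibition of 6-phosphogluconate dehydrogenase activity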); conditions: recombinant 6PGD, NADPH absorbance 341 nm; at 10 µM; stronger effect = higher value
# 6-phosphogluconate dehydrogenase, decarboxylating (Homo sapiens), sequence (P52209 whole entry, looked up): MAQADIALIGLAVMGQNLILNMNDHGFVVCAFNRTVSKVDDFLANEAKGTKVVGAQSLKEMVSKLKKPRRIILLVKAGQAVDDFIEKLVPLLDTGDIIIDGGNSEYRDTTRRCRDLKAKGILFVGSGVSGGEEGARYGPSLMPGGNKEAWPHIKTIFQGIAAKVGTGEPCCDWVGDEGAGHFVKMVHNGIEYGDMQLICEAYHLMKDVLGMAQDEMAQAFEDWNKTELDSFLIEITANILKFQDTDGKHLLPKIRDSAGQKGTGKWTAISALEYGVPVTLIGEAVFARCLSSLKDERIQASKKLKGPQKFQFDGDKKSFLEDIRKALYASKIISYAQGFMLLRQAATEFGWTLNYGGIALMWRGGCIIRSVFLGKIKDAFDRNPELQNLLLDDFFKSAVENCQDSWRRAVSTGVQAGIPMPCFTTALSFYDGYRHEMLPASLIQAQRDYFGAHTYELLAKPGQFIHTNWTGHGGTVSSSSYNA
SMILES,nuclear beta-catenin stimulation ([1]; at 10 µM),"nuclear beta-catenin stimulation ([1]; stimulation, at 2 µM) [%]",insulin secretion stimulation [2],viability decrease [3],tube area decrease [4],GLP1 secretion stimulation [5],inhibition of viability [6],viability decrease (inhibition) [7],viability decrease (inhibition) [8],inhibition [9]
Cc1c(Cl)cccc1Nc1ccccc1C(=O)O,1.9% (inactive),1.6,2.1% (inactive),-14.5% (inactive),-8.8% (inactive),3.6% (inactive),35.6% (inactive),68.1% (active),93.6% (active),-12.8% (inactive)
COc1ccccc1OCC(O)CO (stereo not given),1.9% (inactive),0.9,-0.3% (inactive),-2.1% (inactive),-23.8% (inactive),1.3% (inactive),-1.2% (inactive),17.6% (inactive),-4.85% (inactive),12.6% (inactive)
O=C1c2ccccc2C(=O)C1c1ccccc1,0.3% (inactive),0.6,-1.2% (inactive),-5.45% (inactive),-11% (inactive),2.1% (inactive),-1% (inactive),1.3% (inactive),-4.85% (inactive),8.94% (inactive)
NC(N)=NS(=O)(=O)c1ccc(N)cc1,0.5% (inactive),0.1,-1.4% (inactive),7.4% (inactive),-2.9% (inactive),0.9% (inactive),-10.1% (inactive),54.6% (active),5.6% (inactive),-6% (inactive)
NCC1CCC(C(=O)O)CC1 (stereo not given),0.7% (inactive),0.5,-1.6% (inactive),-8.4% (inactive),25.3% (inactive),0.1% (inactive),-10.3% (inactive),2.1% (inactive),-6% (inactive),7.43% (inactive)
Nc1ccc(S(=O)(=O)Nc2nccs2)cc1,0% (inactive),0,-1.1% (inactive),-5.95% (inactive),18.7% (inactive),-3.5% (inactive),-3.5% (inactive),52.4% (active),12% (inactive),2.97% (inactive)
CCO/C([O-])=N/c1c[n+](N2CCOCC2)no1,0.8% (inactive),1.2,0.9% (inactive),22.3% (inactive),2.4% (inactive),-0.5% (inactive),8.63% (inactive),43.4% (inactive),-1.5% (inactive),16.2% (inactive)
CC(C)NC[C@@H](O)COc1cccc2ccccc12,-0.4% (inactive),1.7,15.3% (inactive),6.9% (inactive),5.1% (inactive),3.3% (inactive),0.8% (inactive),54.8% (active),13.7% (inactive),5.64% (inactive)
CCN(CC)CCNc1ccc(CO)c2sc3ccccc3c(=O)c12,63.7% (active),1.8,0.6% (inactive),24.4% (inactive),76% (active),10.2% (inactive),78.1% (active),74.7% (active),35.6% (inactive),7.31% (inactive)
O=C(O)c1ccccc1Nc1cccc(C(F)(F)F)c1,1.3% (inactive),2.3,0.1% (inactive),91.3% (active),47.5% (active),9.5% (inactive),66.3% (active),70.1% (active),78.8% (active),2.7% (inactive)
NC(=NCCCCCCN=C(N)/N=C(\N)Nc1ccc(Cl)cc1)/N=C(\N)Nc1ccc(Cl)cc1,-2.3% (active),45.4,36.6% (active),120% (active),111% (active),161% (active),125% (active),166% (active),101% (active),-5.13% (inactive)
c1ccc(CN(CC2=NCCN2)c2ccccc2)cc1,3.4% (inactive),2.4,11.3% (inactive),-68.5% (inactive),23.2% (inactive),-1.9% (inactive),15.7% (inactive),22% (inactive),0.7% (inactive),-4.52% (inactive)
CCN(CCCc1ccccc1)CCCc1ccccc1,1% (inactive),4.5,7.3% (inactive),-119% (inactive),5.4% (inactive),2.7% (inactive),41.4% (inactive),44% (inactive),60.1% (active),7.45% (inactive)
Cc1ccsc1/C=C/C1=NCCCN1C,-0.7% (inactive),0.1,0.2% (inactive),-25.2% (inactive),-9.8% (inactive),-0.1% (inactive),39.5% (inactive),90.9% (active),87.6% (active),5.11% (inactive)
CCCCOc1ccc(C(=O)CCN2CCCCC2)cc1,1.2% (inactive),-0.2,2.3% (inactive),55.8% (active),12.5% (inactive),-0.1% (inactive),59.9% (active),59.5% (active),31.3% (inactive),9.17% (inactive)
